Assay outcomes deposited in PubChem by National Center for Advancing Translational Sciences (NCATS).
AmpC inh detg: qHTS Inhibitors of AmpC Beta-Lactamase (assay with detergent) | Potency, µM (series often up to 114 µM), hits mostly inhibitors | hit rate 0.041% among 370,000 | AmpC hydrolysis of nitrocefin, absorbance 480 nm, 0.01% Triton | P00811; further: nearly all actives have a fitted effect of over 25% in size
Target sequence (P00811 whole entry, looked up): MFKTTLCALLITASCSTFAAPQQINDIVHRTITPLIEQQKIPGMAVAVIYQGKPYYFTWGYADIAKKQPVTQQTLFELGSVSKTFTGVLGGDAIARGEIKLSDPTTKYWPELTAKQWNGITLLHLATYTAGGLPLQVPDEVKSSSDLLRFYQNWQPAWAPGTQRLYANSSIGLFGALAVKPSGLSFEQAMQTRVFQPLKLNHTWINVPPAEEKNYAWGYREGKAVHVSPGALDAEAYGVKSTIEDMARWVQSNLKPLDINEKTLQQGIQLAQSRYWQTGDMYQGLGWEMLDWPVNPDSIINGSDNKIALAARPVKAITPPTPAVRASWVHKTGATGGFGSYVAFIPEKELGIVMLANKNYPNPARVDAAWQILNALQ
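20 mM phosphate pH 7.0 + 0.01% (detergent screen) or 0.0001% Triton X-100; 5.3 nM AmpC reagent; cpd preinc 15 min RT; nitrocefin (800 uM stock) to start; A480 q20 s × 4 min; Activity was normalised to no-enzyme and no-compound control wells.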
AmpC no deterg: qHTS Inhibitors of AmpC Beta-Lactamase (assay without detergent). P00811. AmpC nitrocefin hydrolysis, absorbance 480 nm, 0.0001% Triton. Potency, µM (titrated, usually from 57.1 µM), usual class: inhibitors. hit rate 0.52% among 330,000; further: nearly all actives have a fitted effect of over 20% in size
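20 mM phosphate pH 7.0 + 0.01% (detergent screen) or 0.0001% Triton X-100; 5.3 nM AmpC reagent; cpd preinc 15 min RT; nitrocefin (800 uM stock) to start; A480 q20 s × 4 min; Activity was normalised to no-enzyme and no-compound control wells.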
Lassa entry inh: qHTS for Inhibitors of binding or entry into cells for Lassa Virus | Lassa virus pseudotype entry inhibition, cell reporter | Potency, µM (highest dose often 37.9 µM), actives largely listed as inhibitors | hit rate 1.2% among 300,000 | AID 540256, 2011; calls by dose curve; tested in HEK293 cells; further: nearly all actives have a fitted effect of over 50% in size
AMA1-RON2 inh: qHTS for Inhibitors of AMA1-RON; Towards Development of Antimalarial Drug Lead: Primary Screen; Plasmodium falciparum AMA1 (3D7) - RON2 peptide interaction; AlphaScreen AMA1-biotinylated RON2 peptide binding; Potency, µM (series often up to 58.2 µM), hits mostly inhibitors; hit rate 0.2% among 360,000; further: nearly all actives have a fitted effect of over 45% in size
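AMA1 (3D7) with his tag at 25 nM final met compounds first, then biotinylated RON2 peptide at 25 nM; detection used donor plus acceptor beads, 10 µg/mL apiece, read by AlphaScreen after 30 min at room temperature.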
MARV entry inh: qHTS for inhibitors of binding or entry into cells for Marburg Virus | Marburg virus pseudotyped entry inhibition, cell reporter | Potency, µM (series often up to 37.8 µM), actives largely listed as inhibitors | hit rate 1.8% among 300,000 | AID 540276, 2011; calls by dose curve; tested in HEK293 cells
A number is an active result; - = inactive; ? = inconclusive; . = not tested or not shown; ! = a repeat was not active; [ ] = dose if it differs, or a comment. In the library only some 2.3% were active in any assay of this set; here they are far more common. Unless noted, the call rests on the fitted dose curve; in most records, active means well fitted curve in the direction sought with a large enough effect; inconclusive means small, poorly fitted or top-dose-only effect, or another doubt; inactive means no such curve, though single readings can be large; an effect the other way counts as inactive or inconclusive.

SMILES	AmpC inh detg	AmpC no deterg	Lassa entry inh	AMA1-RON2 inh	MARV entry inh
CCn1c(SCC(=O)NCc2ccc(F)cc2)nc2c(c1=O)SC(C)C2 (stereo not given)	-	-	-	-	-
COc1ccc(/C=N\n2nnc3ccccc32)cc1	-	-	1.41µM	-	2µM
O=C(O)/C(=C\c1cccc(F)c1)c1ccc(S(=O)(=O)N2CCCC2)s1	-	-	-	-[11.6 µM]	?
COC(=O)c1cccc(Nc2nn3c(=O)c4cc5c(cc4nc3s2)OCO5)c1	-	.	-	.	-
Cc1ccc(C(=O)Nc2ccc(S(=O)(=O)O)c3cc(S(=O)(=O)O)cc(S(=O)(=O)O)c23)cc1NC(=O)c1cccc(NC(=O)Nc2cccc(C(=O)Nc3cc(C(=O)Nc4ccc(S(=O)(=O)O)c5cc(S(=O)(=O)O)cc(S(=O)(=O)O)c45)ccc3C)c2)c1	.	.	8.88µM	.	3.15µM
CCC(C)NC(=O)CSc1nc2cc3c(cc2c(=O)n1CCCCCC(=O)NCc1ccc(OC)cc1)OCO3 (stereo not given)	-	.	-	.	.
C=CCN1CCc2cccc3c2C1Cc1ccc(O)c(O)c1-3 (stereo not given)	.	.	.	.	11.2µM
COc1ccc(N/C=C2\CCc3ccccc3C2=O)cc1	-	-	.	-	.
COC(=O)c1ccccc1NC(=O)c1cc2nc(-c3ccc(OC)cc3)cc(C(F)(F)F)n2n1	-	.	-	.	-
Cc1cc(C(F)(F)F)c(C#N)c(SCC(=O)Nc2nc3ccccc3s2)n1	-	-	?	-	4.5µM
CC(=O)OC[C@H]1O[C@H](C#Cc2ccc(C)cc2C)C=C[C@@H]1OC(C)=O	.	.	.	.	-
COc1ccc(Br)cc1/C=N/N1CCN(Cc2ccccc2Cl)CC1	?	-	-	8.9µM	-
COCCCNC(=O)c1ccc(Cn2c(=O)c3cccn3c3cccnc32)cc1	-	.	-	.	.
Cc1ccc(C(=O)c2c(C)oc3c2C(=O)C(=O)c2ccccc2-3)cc1	-	-	7.08µM	-	7.94µM
CC(CC1C(C#N)=C(N)OC2=C1C(=O)CCC2)c1ccccc1 (stereo not given)	-	-	-	-	-
Cc1ccc(S(=O)(=O)N2CCC(=O)N(C(COCc3cccc(C(F)(F)F)c3)C(C)C)CC2)cc1 (stereo not given)	?	-	?	-	13µM
COc1ccc2c(c1)[C@H](C=Cc1ccccc1)[C@@H]([C@H](O)CO)O2	.	.	.	.	-
COc1ccc(N2CCc3c(C)nc4c(OC)cccc4c32)cc1	-	-	?	-	?
COC1=C(Nc2ccc(C)cc2)C(=O)c2ccccc2C1=O	-	-	?	10µM	?
COc1ccc2c(c1)C(C)=CC(C)(C)N2S(=O)(=O)c1ccc(NC(C)=O)cc1	-	-	?	-	1.12µM
COC1=C(Nc2ccccc2)C(=O)c2ccccc2C1=O	-	-	?	10µM	-
CCC(=O)Nc1nnc(-c2ccc(Cl)s2)o1	-	-	.	-	.
CCN(CC(=O)Nc1ccc(OC)cc1)C(=O)c1ccc2[nH]c3c(c2c1)CC(C)CC3 (stereo not given)	-	-	.	-	.
OCC1OC(n2ccc3c(NO)ncnc32)C(O)C1O (stereo not given)	.	.	?	-	0.316µM
Cc1ccc2[nH]c(=O)c(C(c3nnnn3Cc3ccccc3)N3CCc4ccccc43)cc2c1 (stereo not given)	-	-	?	-	10µM
SMILES	AmpC inh detg	AmpC no deterg	Lassa entry inh	AMA1-RON2 inh	MARV entry inh
CCC1CCCCN1S(=O)(=O)c1ccc(NC(=O)c2cccs2)cc1 (stereo not given)	-	-	5.17µM	-	-
Cc1ccc(C)c(NC(=O)CN(C)C(=O)c2ccc3[nH]c4c(c3c2)CC(C)CC4)c1 (stereo not given)	-	-	0.562µM	-	-
CCCCOc1ccc(-c2nnc(-c3ccncc3)o2)cc1	-	-	?	-	?
O=C(NCCc1ccccc1)C(=O)NCC1CCCN1S(=O)(=O)c1ccccc1 (stereo not given)	?	-	?	-	11.2µM
O=C(CSCc1ccc(Cl)cc1)Nc1ccc2c(c1)OCCO2	-	11µM	-	-	-
Cc1ccc(C[n+]2ccccc2)cc1	?	-	.	-	.
O=C(/C=C/c1ccnc2ccccc12)c1cccs1	-	-	?	-	3.16µM
Cc1cc([N+](=O)[O-])nn1Cc1ccc(C(=O)N/N=C/c2ccc(O)cc2O)cc1	?	-	3.5µM	-	7.3µM
Cc1ccc(C)n1-c1ccc(N(C)C)cc1	-	-	-	28.2µM	-
O=C1[C@@H]2[C@H]3[C@H](O)[C@H](O)CC(=NOC[C@@H](O)COCc4ccco4)[C@@H]3CC[C@H]2C(=O)N1C[C@@H]1CCCO1	.	.	.	.	-
Cc1ccc(NC(=O)OCc2ccccc2S(C)=O)cc1 (stereo not given)	?	-	?	-	-
Cc1cccc(C(=O)N=c2c(C#N)cc3c(=O)n4cccc(C)c4nc3n2Cc2ccco2)c1	?	-	-	?	14.1µM!
